Molecules are shown by their SMILES.

Experiment [1] deals with T1, Aspartate--tRNA(Asp/Asn) ligase (Mycobacterium tuberculosis (strain ATCC 25618 / H37Rv)) (UniProt P9WFW3).
T1 sequence (whole entry): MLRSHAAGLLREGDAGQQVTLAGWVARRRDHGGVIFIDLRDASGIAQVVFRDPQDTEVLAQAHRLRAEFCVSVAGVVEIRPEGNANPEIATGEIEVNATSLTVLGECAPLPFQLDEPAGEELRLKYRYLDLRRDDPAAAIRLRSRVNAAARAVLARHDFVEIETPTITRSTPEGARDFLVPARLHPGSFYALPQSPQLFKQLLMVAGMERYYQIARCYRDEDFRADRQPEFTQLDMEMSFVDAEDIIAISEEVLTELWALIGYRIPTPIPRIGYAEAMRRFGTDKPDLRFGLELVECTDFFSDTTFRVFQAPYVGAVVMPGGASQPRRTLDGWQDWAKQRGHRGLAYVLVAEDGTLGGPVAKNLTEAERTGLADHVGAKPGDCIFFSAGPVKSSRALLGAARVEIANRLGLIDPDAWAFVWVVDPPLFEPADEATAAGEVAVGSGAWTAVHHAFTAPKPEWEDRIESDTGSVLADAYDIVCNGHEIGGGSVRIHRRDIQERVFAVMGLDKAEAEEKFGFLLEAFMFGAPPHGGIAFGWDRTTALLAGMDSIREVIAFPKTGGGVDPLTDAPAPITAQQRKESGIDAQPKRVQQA
As to the kind of experiment: Assay for Asp RNA synthetase-1 from Mycobacterium tuberculosis. In kind it is functional. On the set-up: scale not given: direction of the effect not stated beside the values. The conditions noted are these: 30 µM.

Experiment [2] concerns the target Shiga toxin 2 (Escherichia coli O157:H7) (UniProt P09385+P09386). As to the kind of experiment: E. coli 0.157:H7 Shiga Toxin SOP - stx2 screening assay. Set-up: scale not given: direction of the effect not stated beside the values. The settings on record: 30 µM. It counts as functional.

For `Cc1ncc(-c2ccnc(N3CCCCC3)n2)c(=O)[nH]1`, the Percent Effect in experiment [1] is -2.84%; in experiment [2], -19.6%.

Take `C1CC(CN2CCO[C@H]3[C@H](OCC4CC4)CC[C@@H]32)CCO1`: the values for the Percent Effect in experiment [1] and in experiment [2] were 0.999% and -6.68%, respectively.

As for `O=S(=O)(c1ccccc1)N1CCC2(CCCN2CC2CCCC2)C1` (stereo not given), the results for the Percent Effect in experiment [1] and in experiment [2] were -2.77% and 9.27%, respectively.

For the compound `COc1cccc(-c2noc(C3CCN(Cc4cn(C)nc4C)C3)n2)c1` (stereo not given), the Percent Effect in experiment [1] was -1.93%; in experiment [2], -38.8%.

Consider `CCC(CNC(=O)Nc1cnn(CC)c1)N1CCCC1` (stereo not given), for which the Percent Effect in experiment [1] is -2.08%; in experiment [2], 1.4%.

For `Cc1noc(C)c1CN(C)C(=O)c1ccc(NC2CC2)nc1`, the Percent Effect came to 5.06% in experiment [1] and 26.3% in experiment [2].

For the compound `CCc1cccc(N2CCC(NC(=O)c3cc[nH]n3)CC2)c1`, the values for the Percent Effect in experiment [1] and in experiment [2] were 7.15% and 18.9%, respectively.

Take `COc1ccc(CN2CCc3ncnc(C4CCOC4)c3CC2)cc1` (stereo not given): the Percent Effect in experiment [1] is -0.146%; in experiment [2] it was -53.7%.

Regarding `O=C(O)c1c[nH]c2cc(NS(=O)(=O)c3cccc(Cl)c3F)ccc12`, the Percent Effect in experiment [1] was determined as 2.61%; in experiment [2], 12.3%.

Consider `O=C(O)c1ccc2ccc(N3CCN(CC4CC4)CC3)n2c1`, for which the Percent Effect in experiment [1] was -6.96%; in experiment [2], -15.7%.

As for `CN(C)S(=O)(=O)c1ccc(OCCNCCn2cccn2)cc1`, the Percent Effect was -6.56% in experiment [1] and -13.8% in experiment [2].

Turning to `Cc1cc(NCc2cccnc2)n2nc(C)cc2n1`, the Percent Effect is -2.06% in experiment [1] and 13.8% in experiment [2].

As to `Cc1nc(C(=O)N2CCC(Nc3cccnn3)CC2)cs1`, the Percent Effect is -7.35% in experiment [1] and -19.2% in experiment [2].

`Cc1csc(CN2CC[C@H]3C[C@H](c4nnc(C)[nH]4)O[C@@H]3C2)n1`: the Percent Effect in experiment [1] is 1.94%; in experiment [2], 0.515%.

In the case of `O=C1[C@@H]2CCN(Cc3ccncc3)C[C@@H]2OCCN1c1ccccc1`, the Percent Effect in experiment [1] is -1.46%; in experiment [2], -5.4%.

On to `Cc1noc(C)c1CCC(=O)N1CCCN(Cc2cscn2)CC1`, for which the Percent Effect is -0.789% in experiment [1] and 27.4% in experiment [2].

As to `Cc1cccc(CS(=O)(=O)CC(=O)NCCCOC(C)C)c1`, the Percent Effect in experiment [1] was -3.37%; in experiment [2] it was -44.7%.

`CC(C)(C)c1cc(CN2CC[C@@H](NC(=O)c3cccnc3)[C@H](O)C2)n[nH]1`: the Percent Effect is -4.62% in experiment [1] and 14.9% in experiment [2].

Take `Cc1cc(C[C@@H]2COC[C@@H]2NC(=O)CN2CCCN(C)CC2)on1`: the Percent Effect in experiment [1] is -1.58%; in experiment [2] it was -5.15%.

Regarding `O=C(c1ccccc1OCC1CC1)N1CCCC(n2ccnc2)C1` (stereo not given), the Percent Effect in experiment [1] was 6.48%; in experiment [2], -13.9%.

Source of the values: ChEMBL document CHEMBL3988442, “University of Dundee, Small-Polar-MMV Screening Library” (2021).
